Results: the supplement of paper PMC6555819

Key:
Assay in all cases: PBM binding z-score (relative to random genomic background probes); higher = stronger binding; sequences stand for … in GC…GCGATTGACAGCGTAGAATGAAGG
[1] = test system: PPARg:RXRa DBDmut IVT, anti-RXR (DBD mutation: RXRa K156A/R161A, NR concentration 270 nM, RXRa partner concentration 90 nM)
Summary of the method: (§1)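 Binding buffer was PBS pH 7.4 with 2% milk, 0.02% Triton X-100, 1 mM DTT, 0.2 mg/mL BSA and 0.4 mg/ml salmon testes DNA. In it, ligand-free nuclear receptor dimers were incubated 1 h on custom Agilent 4×180K protein-binding microarrays carrying double-stranded probes. Antibodies against each partner (one per run) detected binding, and z-scores were calculated against random background probes after regression normalization of scanned fluorescence.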

[2] = test system: PPARg:RXRa IVT, anti-PPARg (NR concentration 270 nM, RXRa partner concentration 90 nM)
Summary of the method: as §1

[3] = test system: PPARg DBDmut:RXRa IVT, anti-PPARg (DBD mutation: PPARg1 K132A/R137A, NR concentration 270 nM, RXRa partner concentration 90 nM)
Summary of the method: as §1

[4] = test system: PPARg DBDmut IVT, anti-PPARg (DBD mutation: PPARg1 K132A/R137A, NR concentration 270 nM)
Summary of the method: as §1

[5] = test system: PPARg homodimer (NR concentration 180 nM)
Summary of the method: as §1

[6] = test system: PXR:RXRa (NR concentration 270 nM, RXRa partner concentration 90 nM)
Summary of the method: as §1

[7] = test system: PXR homodimer (NR concentration 270 nM)
Summary of the method: as §1

[8] = test system: RARa:RXR (NR concentration 270 nM, RXRa partner concentration 90 nM)
Summary of the method: as §1

[9] = test system: RARa homodimer (NR concentration 270 nM)
Summary of the method: as §1

[10] = test system: RARb:RXRa (NR concentration 270 nM, RXRa partner concentration 90 nM)
Summary of the method: as §1

Row | Sequence | PBM binding z-score [1] | PBM binding z-score [2] | PBM binding z-score [3] | PBM binding z-score [4] | PBM binding z-score [5] | PBM binding z-score [6] | PBM binding z-score [7] | PBM binding z-score [8] | PBM binding z-score [9] | PBM binding z-score [10]
1 | AGAATGAGGGTAAGATCAGGGAAACAGAATACAT | 2.28 | 1.71 | 1.14 | 0.818 | 0.587 | 0.216 | 0.539 | 0.611 | 1.07 | 0.741
2 | GCATTTAGGTAATACAAGGTGAAAGTCCGATTGT | 3.13 | 2.5 | 1.39 | 0.568 | 0.826 | 0.319 | 0.3 | 0.911 | 0.039 | 0.715
3 | CGTCAAAGTTTAACTAAGGTAACGTAAAGCACGC | 0.271 | 1.32 | 0.6 | 1.17 | 0.901 | 1.45 | 0.928 | 1.55 | 0.858 | 2.44
4 | GATACAGGGTCAGCTAGTGGCCAGAGTATGGAAA | 1.03 | 2.29 | -0.052 | -0.0645 | 1.79 | 1.89 | 0.153 | 3.05 | -0.0625 | 3.69
5 | TCTCGGAGGACACGAAAGGTCAGACCTCGACATC | 1.73 | 1.54 | 0.0109 | -0.512 | 2.48 | 4.1 | 0.547 | 4.15 | 1.09 | 4.28
6 | CTCGAAAGGTCTTGCTCAGGTGAGTATACCAAAC | 0.411 | 0.795 | 0.193 | -0.313 | 0.433 | 0.314 | -0.568 | 0.971 | -0.363 | 1.75
7 | CGCACTAGGTCAAGGACAGTGAATCTCCGCACGC | 8.02 | 7.89 | 1.21 | 0.566 | 1.2 | 1.15 | 0.0235 | 1.92 | 0.00773 | 3.92
8 | ACTTACGGGTCATCGAGGTTATAGCACGCGTATA | 2.89 | 4.16 | 1.78 | 1.14 | 2.09 | 5.14 | 4.1 | 4.92 | 1.11 | 4.11
9 | CGTCCAAGGTCAGAGAGGTCTGTGAATGCCGAGT | 2.15 | 2.25 | -0.507 | -0.56 | 2.09 | 2.96 | 1.23 | 3.24 | 0.529 | 4.49
10 | CCTTACGGGTCACTCGAGGTTATAGCATCGGAGT | 2.22 | 3.7 | 0.422 | 0.0524 | 1.69 | 5.71 | 0.375 | 3.69 | 0.443 | 3.91
11 | CCTAGTTGGTCAAGGGCACACACGCTATAGGTAC | 1.1 | 1.69 | -0.275 | 0.0269 | 1.15 | 0.512 | 0.494 | 0.731 | 1.05 | 1.98
12 | GCTAGTTGGTCAGTACAAGGTCACACACCGGTCG | 0.892 | 2.35 | -0.0423 | 0.196 | 2.2 | 3.74 | 1.58 | 3.91 | 0.633 | 3.36
13 | TAGCCTAGCTCAGATCGGGCCAGTATACGCTATA | -0.922 | -0.645 | -0.837 | -1.92 | -1.79 | -1.09 | -1.09 | -1.21 | -1.25 | -1.89
14 | ATCTCAAGGTAACAAGTTCAGTGAAAGAGAGGAC | 0.525 | 1.3 | 1.3 | 1.1 | 1.41 | 1.88 | 2.27 | 1.33 | 1.14 | 2.08
15 | ATCTCTAGGGAAAGATAGTTCAGTGAATGCAAAT | 0.0889 | 0.274 | 0.441 | 0.248 | 0.581 | 0.457 | 0.536 | 0.402 | 0.55 | 0.406
16 | CCTCCAAGGTCAGCAGGTCAGTGAAAGCGACGTG | 2.44 | 3.16 | -0.182 | -1.13 | 2.56 | 3.13 | 0.806 | 4.32 | 0.668 | 5.41
17 | CGAACTAGGTCATCCAGGAAAGTGAATACATTGA | 8.18 | 8.5 | 3.43 | 1.05 | 1.98 | 1.58 | 0.128 | 2.49 | 0.697 | 3.96
18 | GGAACGAGGGCAAGGTTGATAGCATCTGTCGACG | 3.31 | 3.93 | 0.295 | -0.611 | 0.79 | 0.705 | -0.0103 | 0.822 | 0.206 | 2.52
19 | ATCGAAAGGTCGAAGGGGAGTATACCCACCCGAA | -0.023 | 1.38 | 1.29 | 0.309 | 1.15 | 2.21 | 0.32 | 2.79 | 0.273 | 3.73
20 | ATATGTAGGTTATCGGGTCGTTCAGTTTGCGCAT | 7.3 | 6.87 | 1.68 | 1.58 | 1.6 | 1.91 | 2.09 | 1.62 | 1.26 | 1.42
21 | TAGCATAGGTCATTCAGGGGCCAGTATAGAAAGC | 1.02 | 2.08 | 0.638 | 0.381 | 5.69 | 4.14 | 0.0442 | 5.79 | 1.25 | 4.4
22 | CCGACTGGGGCATACGGTTACCATAAGCCAGCCC | 2.5 | 2.15 | -0.604 | -1.2 | 0.276 | -0.401 | -0.646 | -0.126 | -0.0238 | 0.496
23 | CGAACTAGGTCATCCAGGACAGTGACTACATTGA | 8.16 | 8.47 | 4 | 0.771 | 3.18 | 1.88 | 1.13 | 2.32 | 0.438 | 3.95
24 | CCTACTGGGCCATTCAGAGGTCGTTGATCATATG | 4.62 | 3.78 | -0.302 | 0.289 | 0.217 | 1.55 | 0.112 | 1.27 | -0.226 | 1.11
25 | ATCTTTAGGTAAAGATAGTTCAGTGAATGCAAAT | 0.996 | 0.866 | 1.02 | 1.16 | 0.255 | 1.01 | 0.329 | 0.518 | 1.15 | 0.913
